The structures appear in SMILES notation. Compounds without any hit were thinned out: in the full panel of roughly 83,000, 20% have a hit.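 Compound tested at a single concentration for 48 hours in 96-well plates; a percent growth value below 10 was scored as active.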 A number with no mark means an inactive call. Calls of active or inactive are those of the source.

The assay deals with HL-60(TB) leukemia. In words: NCI-60 one-dose screen, 48 h (100 = growth as untreated, 0 = no growth, -100 = all killed). Conditions: 10 µM unless noted.
As for `O=C1/C=C/[C@@H](O)[C@@H]2C[C@@H](O)C[C@H]2/C=C/CCC[C@H](CCc2ccc(C(F)(F)F)cc2)O1`, the growth is -10.1% (active). Regarding `CCOC(=O)c1sc(-c2ccc(OS(=O)(=O)c3ccccc3[N+](=O)[O-])c(C=O)c2)nc1C`, the growth is 73.3%. To `Cn1cc(-c2nc(-c3c[nH]c4ncccc34)cs2)c2cc(Br)ccc21` belongs 79.1%. As to `COc1cc(/C=C/C(=O)c2cc(OC)c(OC)c(OC)c2)ccc1Oc1nc2c(c(=O)n(C)c(=O)n2C)n1C`, the growth was -13.1% (active). With `CSc1nc2c(c(=O)n1C)C1(C(=O)N(Cc3ccccc3)c3ccccc31)c1c(nc(SC)n(C)c1=O)N2`, the growth was 73.4%. For the compound `CCCCCCCCCCCCNCCCc1ccccc1`, the growth is 32.3%.

`C=CC[n+]1c(/C=C2\Sc3ccccc3N2C)sc(-c2ccccc2)c1-c1ccccc1`: the growth was -25.5% (active). As for `O=C1CC(c2ccc3c(c2)OCO3)Nc2ccccc21` (centres undefined), the growth was 0.897% (active). As to `Nc1ccc(Oc2c(F)c(F)c(Oc3ccc(N)cc3)c(F)c2F)cc1`, the growth is 76.9%. As for `CN1CCN(c2nc(NCCCNc3ccnc4cc(Cl)ccc34)c3ccccc3n2)CC1`, the growth was 15%. `O=C(N/N=C/c1ccc(O)cc1O)c1cccc(Nc2ccnc(C(F)(F)F)c2)c1`: the growth was 8.21% (active). With `Cc1ccc(Nc2c(C(N)=O)cnc3ccc(S(=O)(=O)Nc4cc(C)on4)cc23)cc1`, the growth was 113%. For `N#Cc1ccc(OC(=O)Nc2c(Cl)cc(Cl)cc2Cl)cc1`, the growth is 102%. As to `CCCCn1c2cc(OCc3cn(-c4ccc(Cl)cc4)nn3)ccc2c2ccnc(C)c21`, the growth was -46.5% (active).
